Laboratory results from the supplement of paper PMC6555819.

Tests used:
Experiment in all cases: PBM binding z-score (relative to random genomic background probes); higher = stronger binding; sequences stand for … in GC…GCGATTGACAGCGTAGAATGAAGG
[1] = tested on: FXR:RXRa (NR concentration 270 nM, RXRa partner concentration 90 nM)
How it was run: (§1)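 Random background probes are the reference for binding z-scores. These scores derive from regression-normalized fluorescence on custom Agilent 4×180K protein-binding microarrays incubated 1 h with ligand-free nuclear receptor dimers. Binding was detected with antibodies against each partner (one per run).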

[2] = tested on: LXRa:RXRa (NR concentration 270 nM, RXRa partner concentration 90 nM)
How it was run: as §1

[3] = tested on: LXRa homodimer (NR concentration 270 nM)
How it was run: as §1

[4] = tested on: LXRb:RXRa (NR concentration 270 nM, RXRa partner concentration 90 nM)
How it was run: as §1

[5] = tested on: LXRb homodimer (NR concentration 270 nM)
How it was run: as §1

[6] = tested on: PPARa:RXRa (NR concentration 270 nM, RXRa partner concentration 90 nM)
How it was run: as §1

[7] = tested on: PPARg:RXRa (NR concentration 180 nM, RXRa partner concentration 90 nM)
How it was run: as §1

[8] = tested on: PPARg:RXRa 270nM:90nM, anti-RXR (NR concentration 270 nM, RXRa partner concentration 90 nM)
How it was run: as §1

[9] = tested on: PPARg:RXRa 30nM:10nM, anti-RXR (NR concentration 30 nM, RXRa partner concentration 10 nM)
How it was run: as §1

[10] = tested on: PPARg:RXRa 90nM:30nM, anti-RXR (NR concentration 90 nM, RXRa partner concentration 30 nM)
How it was run: as §1

[11] = tested on: PPARg:RXRa DBDmut IVT, anti-RXR (DBD mutation: RXRa K156A/R161A, NR concentration 270 nM, RXRa partner concentration 90 nM)
How it was run: as §1

[12] = tested on: PPARg:RXRa IVT, anti-PPARg (NR concentration 270 nM, RXRa partner concentration 90 nM)
How it was run: as §1

[13] = tested on: PPARg DBDmut:RXRa IVT, anti-PPARg (DBD mutation: PPARg1 K132A/R137A, NR concentration 270 nM, RXRa partner concentration 90 nM)
How it was run: as §1

[14] = tested on: PPARg DBDmut IVT, anti-PPARg (DBD mutation: PPARg1 K132A/R137A, NR concentration 270 nM)
How it was run: as §1

[15] = tested on: PPARg homodimer (NR concentration 180 nM)
How it was run: as §1

[16] = tested on: PXR:RXRa (NR concentration 270 nM, RXRa partner concentration 90 nM)
How it was run: as §1

[17] = tested on: PXR homodimer (NR concentration 270 nM)
How it was run: as §1

[18] = tested on: RARa:RXR (NR concentration 270 nM, RXRa partner concentration 90 nM)
How it was run: as §1

[19] = tested on: RARa homodimer (NR concentration 270 nM)
How it was run: as §1

[20] = tested on: RARb:RXRa (NR concentration 270 nM, RXRa partner concentration 90 nM)
How it was run: as §1

Row | Sequence | PBM binding z-score [1] | PBM binding z-score [2] | PBM binding z-score [3] | PBM binding z-score [4] | PBM binding z-score [5] | PBM binding z-score [6] | PBM binding z-score [7] | PBM binding z-score [8] | PBM binding z-score [9] | PBM binding z-score [10] | PBM binding z-score [11] | PBM binding z-score [12] | PBM binding z-score [13] | PBM binding z-score [14] | PBM binding z-score [15] | PBM binding z-score [16] | PBM binding z-score [17] | PBM binding z-score [18] | PBM binding z-score [19] | PBM binding z-score [20]
1 | GGCACGAGGGCAAGTTGATAGCAGAGTTTGATGG | 0.802 | 0.399 | -0.191 | 0.444 | -0.697 | 1.23 | 0.838 | 0.927 | -0.291 | 0.52 | 2.14 | 1.32 | -0.405 | -1.03 | 0.282 | 1.01 | 0.171 | 0.665 | -0.327 | 2.59
2 | GCGACTGGGGCAAGGCAGGTTACCATAAGGTTGG | -0.183 | 0.247 | -0.418 | -0.0825 | -0.867 | 0.979 | 0.978 | 0.49 | -0.677 | 0.000745 | 3.58 | 3.12 | 0.704 | -0.934 | 0.688 | 0.207 | -0.567 | 0.854 | -0.915 | 0.95
3 | AGAATGAGGTTATTACGATCAGGGAATTGCGGTC | 2.01 | 1.7 | 0.373 | 1.49 | 0.0914 | 2.66 | 1.55 | 1.88 | 0.584 | 1.11 | 3.27 | 2.51 | 1.02 | 0.66 | 0.902 | 1.26 | 0.487 | 1.78 | 1.21 | 1.42
4 | CCTAGTTGGTCAGGAGGTCACCCACCGGATATGA | 3.56 | 3.31 | 1.59 | 3.13 | 0.503 | 4.04 | 2.76 | 3.87 | 1.01 | 2.98 | 0.575 | 3.28 | -0.921 | -0.185 | 3.43 | 4.07 | 1.23 | 4.11 | 1.53 | 3.61
5 | GCTGCTAGGTCAGGTTGGTAAGCTAACGGGTACG | 1.13 | 0.523 | -0.37 | 0.0783 | -0.406 | 1.51 | 0.427 | 0.848 | -0.218 | 0.338 | 2.81 | 2.17 | -1.03 | -1.39 | 0.662 | -0.0241 | -0.591 | 0.597 | -0.659 | 3.09
6 | TCTATTAGTTGATTAGGGAAACCGAAACAGCGGA | 0.843 | 0.826 | 0.343 | 0.602 | 0.852 | 0.623 | -0.0137 | 2.16 | 3.69 | 3.2 | 2.16 | 0.295 | 0.834 | 0.978 | 1.03 | 0.624 | 1.07 | 0.778 | 1.68 | 0.394
7 | CCAGACAGGTCAGAAGGTAACTCAGCCTCGATTA | 2.82 | 2.29 | 0.142 | 1.7 | -0.0467 | 3.15 | 1.84 | 2.26 | 0.435 | 1.4 | 1.41 | 1.15 | -0.393 | -1.03 | 2.19 | 1.21 | 0.153 | 2.1 | 0.911 | 3.49
8 | AGAATGAGGTTATTAAGATCAGGGAGTTGCGGTC | 1.77 | 1.34 | 0.175 | 1.29 | 0.183 | 2.49 | 1.37 | 2.07 | 0.61 | 1.5 | 3.18 | 2.67 | 0.214 | 0.57 | 0.895 | 1.46 | 0.973 | 1.44 | 0.946 | 1.4
9 | TCGAGCAGGTTAGGGGCATTCAGAATGGCGTCGA | 0.0413 | 0.102 | -0.285 | 0.523 | -0.591 | 0.89 | -0.117 | 0.183 | 0.0683 | 0.228 | 0.212 | -0.145 | -1.03 | -1.48 | 0.0489 | 0.241 | -0.0165 | 0.385 | -0.605 | 1.11
10 | ATCTCTAGGTAAAAGTGCAGTGAATCCCGAGGAT | 0.179 | -0.141 | -0.393 | 0.0767 | 0.339 | 2.81 | 4.31 | 5.78 | 3.66 | 6.27 | 2.08 | 2.5 | 0.765 | 0.971 | 0.819 | 0.0221 | 0.246 | -0.0111 | 0.256 | 0.518
11 | CCTACTGGGCCATTCAGAGTTCATTGATCATATG | 0.991 | 2.71 | 6.11 | 1.86 | -0.389 | 2.28 | 1.04 | 1.61 | 0.0346 | 0.782 | 4.56 | 3.73 | -0.222 | 0.266 | 0.849 | 4.72 | 8.94 | 1.75 | -0.457 | 1.82
12 | TCTAGCAGGCCAGAGGGTCACTCCAGAGGTACGG | 0.862 | 0.694 | -0.544 | 0.582 | -0.995 | 1.91 | 1.19 | 2.54 | 1.72 | 2.31 | 0.669 | 0.586 | -1.43 | -1.75 | 0.69 | 1.08 | -0.334 | 1.92 | -0.787 | 1.89
13 | TCGAGTAGGTTAGTCGGGGCATTCTGCCAACATA | -0.351 | -0.585 | -0.552 | 0.145 | -0.607 | 0.377 | -0.424 | 0.587 | 0.946 | 0.676 | 2.38 | 1.64 | -0.758 | -0.515 | -0.211 | -0.103 | -0.171 | -0.0333 | -0.547 | 0.287
14 | AGAATGAGGTTACCAAAGATCAGGCAAACGCTTG | 1.67 | 5.94 | -0.392 | 3.24 | -0.531 | 3.41 | 2.77 | 2.57 | 0.868 | 1.84 | 3.6 | 3.49 | 0.423 | 0.272 | 0.661 | 1.24 | -0.362 | 2.11 | -0.358 | 2
